Among the data in the supplement of paper PMC7156485 are cell number values, retold here.

Where “and” joins values, the source holds several entries; their conditions need not be identical. Equal entries are not always repeated. ± gives the standard deviation of the averaged measurements.
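Further: TDF denotes transformed human dermal fibroblasts of mesenchymal origin.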

In this test the test system is TDF. Kind of test: cell number relative to DMSO (% of DMSO); higher = more cells (less growth inhibition / toxicity). The note with it: concentration: 10 µM; 24 h. Summed up: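 Six fields per well were imaged at ×10 after the cells were fixed in 3.7% formaldehyde and stained with a rabbit anti-H1.0 antibody, an AlexaFluor 647 secondary and DAPI. The HCC1569 and TDF cells had been plated at 800 per well in 384-well plates (RPMI, 10% FBS) and treated in triplicate with compounds at 10 µM for 24 h at 37 °C. The values are the median of replicates of H1.0 nuclear intensity or cell number, as percent of the plate control. Smoothing for positional effects was applied to HCC1569 data.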
In turn, `NC(N)=S` [Thiourea] yielded a cell number of 108.

In the case of `COc1cc2c(cc1OC)C1C(C)c3ccc(OC)c(OC)c3CN1CC2` (stereo not given) [Corydaline], the cell number was 106.

Regarding `CCC=CCC=CCC=CCC=CCC=CCC=CCCC(=O)O` [Docosahexaenoic acid], the cell number came to 97.5 ± 3.1.

Take `Nc1c(C(=O)O)c2nc3c(C(=O)O)cccc3oc-2cc1=O` [2-amino-3-oxo-3H-phenoxazine-1,9-dicarboxylic acid]: the cell number was determined as 88.1.

For `COC(=O)C1=COC(C)C2CN3CCc4c([nH]c5ccccc45)C3CC12` (stereo not given) [Teterahydroalstonine], the cell number amounted to 104.

In turn, `CC1C(=O)OC2CC34C5CC(C(C)(C)C)C36C(OC(=O)C6O)OC4(C(=O)O5)C21O` (stereo not given) [Ginkgolide A] yielded a cell number of 99 ± 3.

Take `Cl.Clc1cccc(Cl)c1NC1=NCCN1` [Clonidine.HCl]: the cell number turned out to be 100.

In the case of `COc1ccc2c(c1OC)C(=O)OC2C1c2c(cc3c(c2OC)OCO3)CCN1C.Cl` (stereo not given) [Noscapine hydrchloride], the cell number worked out at 93.7.

On to `CC1(C)CCC(C)(C)c2cc(C3(c4ccc(C(=O)O)cc4)OCCO3)ccc21`, for which the cell number was determined as 99.

Take `CNCCCC12CCC(c3ccccc31)c1ccccc12.Cl` [Maprotiline hydrochloride]: the cell number turned out to be 102.

Take `CC(=O)OCC1=C(C(=O)[O-])N2C(=O)C(NC(=O)Cc3cccs3)C2SC1.[Na+]` (stereo not given) [Cephalothin sodium]: the cell number is 113.

The compound `CC(C)c1cccc(O)c(=O)c1` [Hinokitiol] showed a cell number of 83.

Regarding `Cc1cc2ncc(-c3ccccc3)nc2cc1C`, the cell number turned out to be 97.9.

In turn, `CC1COC2=C1C(=O)C(=O)c1c2ccc2c1CCCC2(C)C` (stereo not given) [Cryptotanshinone] returned a cell number of 64.9.

On to `CCCCCCCCCCCCCCCCCCOCC(COP(=O)([O-])OCC[N+](C)(C)C)OC` (stereo not given) [1-Octadecyl-2-methylglycero-3 PC], for which the cell number amounted to 100.

Compound `CCCCCC#CCC(O)C=CC=CC=CC(O)CCCC(=O)O` (stereo not given) [14,15-Dehydroleukotriene B4] came in with a cell number of 96.7.

In turn, `Cc1ccc(S(=O)(=O)N2c3ccccc3Oc3ccccc32)cc1` [10-[(4-methylphenyl)sulfonyl]-10H-phenoxazine] showed a cell number of 11.3.

As to `C=C1NC(=O)C2=C(CCSC2)N1`, the cell number turned out to be 99.5.

The compound `N#CC(=Cc1ccc(O)c(O)c1)C(=O)NCc1ccccc1` had a cell number of 96.

As to `CC1CCC2(C(=O)O)CCC3(C)C(=CCC4C5(C)CC(O)C(O)C(C)(CO)C5CCC43C)C2C1C` (stereo not given) [Asiatic acid], the cell number amounted to 99.6.

`CC(=O)C1CCC2C3CC=C4CC(O)CCC4(C)C3CCC12C` (stereo not given) [Pregnenolone] registered a cell number of 102.

Compound `OC[C@H]1NC[C@@H](O)[C@@H]1O` [1,4-Dideoxy-1,4-imino-D-arabinitol] came in with a cell number of 97.9.

`N#CC(=C(N)Sc1ccccc1N)C(C#N)=C(N)Sc1ccccc1N`: the cell number was 95.9 and 96.9.

Take `CCOC(=O)C=Cc1ccc(O)c(OC)c1` [Ferulic acid ethylester]: the cell number came out at 95.4.

Take `N[C@@H](Cc1ccc(O)c(I)c1)C(=O)O` [3-Iodo-L-tyrosine]: the cell number stood at 110.

`O=S(=O)(NCc1ccccn1)c1ccc(Br)c2ccccc12` [4-bromo-N-(2-pyridinylmethyl)-1-naphthalenesulfonamide] showed a cell number of 99.2.

Turning to `CC1(C)SC2C(NC(=O)C(N)c3ccc(O)cc3)C(=O)N2C1C(=O)O` (stereo not given) [Amoxicillin], the cell number was 103.

Compound `COc1c2ccoc2cc2oc(=O)ccc12` [Bergapten] displayed a cell number of 94.

The compound `CCC(C)C(CC)C(N)=O` (stereo not given) [2-ethyl-3-methylpentanamide] displayed a cell number of 107.

On to `CN(C)C(=O)N=NC(=O)N(C)C` [N,N,N',N'-Tetramethylazodicarboxamide], for which the cell number came to 103.

Take `CCC1(O)CC2CN(CCc3c([nH]c4ccccc34)C(C(=O)OC)(c3cc4c(cc3OC)N(C)C3C(O)(C(=O)OC)C(OC(C)=O)C5(CC)C=CCN6CCC43C65)C2)C1.O=S(=O)(O)O` (stereo not given) [Vinblastine sulfate]: the cell number was 11.2.

Compound `N#CC(=Cc1ccc(O)c(O)c1)C(=O)NCCCc1ccccc1` [Tyrphostin AG 555] had a cell number of 90.7.

The compound `COc1cc2c(cc1OC)-c1cc(=Nc3c(C)cc(C)cc3C)n(C)c(=O)n1CC2.Cl` [Trequinsin.HCl] showed a cell number of 107.

Consider `CCCC(CCC)C(=O)[O-].[Na+]` [Valproic acid sodium], for which the cell number was found to be 119.

The compound `CC(O)C(=O)C1=Nc2c([nH]c(N)nc2=O)NC1` (stereo not given) [Sepiapterin] displayed a cell number of 113.

Turning to `Cl.O=C(NCCCCN1CCN(c2cccc(Cl)c2Cl)CC1)c1ccc2c(c1)Cc1ccccc1-2`, the cell number stood at 98.2.

As for `COc1cc(O)c(C(=O)C=Cc2ccccc2)c(OC)c1` [Flavokawain B], the cell number turned out to be 81.6.

`COc1ccc(-c2cc(=O)c3ccc(O)cc3o2)cc1` [Pratol]: the cell number was 87.4.

`NC(C(=O)NC1C(=O)N2C(C(=O)O)=C(Cl)CSC12)c1ccccc1` (stereo not given) [Cefaclor] gave a cell number of 99.5.

As to `CN1CCN(C2=Nc3ccccc3Sc3ccc(Cl)cc32)CC1` [Clothiapine], the cell number came out at 88.9.
